The nature of assay [1]: NCI Yeast Anticancer Drug Screen. Data for the rad50 strain (AID 155).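 Further: 0% = growth of vehicle-only cultures of the same strain.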 The settings on record: S. cerevisiae rad50 strain growth inhibition; at 50.0 µM; hits give high values. An outline of the steps: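 Compounds were tested on a yeast strain with an engineered DNA damage repair alteration; the reported value is growth inhibition normalised to vehicle treatment.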
A short description of assay [2]: NCI Yeast Anticancer Drug Screen. Data for the mec2-1 strain (AID 157). The note with it: S. cerevisiae mec2-1 strain, at 50.0 µM, hits give high values. An outline of the steps: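 Growth inhibition is read against vehicle-treated controls after compound exposure of the mec2-1 yeast strain, which is defective in DNA damage repair or cell cycle control.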
Assay [3] is described as follows: NCI Yeast Anticancer Drug Screen. Data for the sgs1 mgt1 strain (AID 161).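 Further: 0% = growth of cultures given vehicle only.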 The note with it: S. cerevisiae sgs1 mgt1 strain, at 50.0 µM, hits give high values. Put shortly: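 Percent growth inhibition was derived by comparing compound-exposed mutant yeast with vehicle-exposed cultures. The strain carries alterations in DNA damage repair.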
Assay [4] in a line: NCI Yeast Anticancer Drug Screen. Data for the cln2 rad14 strain (AID 165).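 Further: 0% = growth equal to vehicle treated cultures.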 The settings on record: S. cerevisiae cln2 rad14 strain, at 50.0 µM, hits give high values. Put shortly:
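Growth inhibition, relative to vehicle-treated controls, is the read-out. The test organism is a yeast strain with defined genetic alterations, cln2 rad14.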

The nature of assay [5]: NCI Yeast Anticancer Drug Screen. Data for the bub3 strain (AID 167). The settings on record: S. cerevisiae bub3 mutant strain, at 50.0 µM, hits give high values. Put shortly:
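Growth of a checkpoint-deficient yeast mutant is measured after compound exposure. Values represent inhibition relative to vehicle.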

A short description of assay [6]: NCI Yeast Anticancer Drug Screen. Data for the mlh1 rad18 strain (AID 175). The settings on record: S. cerevisiae mlh1 rad18 strain growth inhibition; at 50.0 µM; hits give high values. An outline of the steps:
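Cells of a genetically altered yeast strain, deficient in DNA damage repair, were treated with compound. Their growth was then compared with that of vehicle-treated cultures to give inhibition.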

Molecules are shown by their SMILES. Values joined by “and” are separate entries in the source; they are usually repeats but may differ in a detail not shown here. Equal entries are not always repeated. Compounds without any hit were thinned out: in the full panel of roughly 79,000, 15% have a hit. A number with no mark means an inactive call. Active and inactive are the calls of the source. No stated cut-off is given here; in the data, active means growth inhibition above about 70%; inactive means the rest.

For `C=CC(=O)NCNC(=O)C=C`, the growth inhibition is 21.9% and 5.15% in assay [1]; 19.3% and 1.85% in assay [2]; 8.75% and -4.05% in assay [3]; 10.6% and 4.3% in assay [4]; 5.25% and -11.3% in assay [5]; -15.8% and -2.9% in assay [6].

Take `C[C@]12CCC(=O)C=C1CC[C@H]1[C@@H]3CCC(=O)[C@@]3(C)CC[C@@]12F`: the growth inhibition is -2.35% in assay [1]; -6.1% in assay [2]; 2.25% in assay [3]; -31.8% in assay [4]; -3.7% in assay [5]; -5.75% in assay [6].

As to `NNc1cccc2c1CCC(N)C2` (centres undefined), the growth inhibition in assay [1] is -0.35%; in assay [2], 21.7%; in assay [3], 6.35%; in assay [4], -11.4%; in assay [5], 5%; in assay [6] it was 9.65%.

As to `CN(C)CCNC(=O)c1ccc([N+](=O)[O-])c(C(C)(C)C(=O)Nc2ccc(N(CCCl)CCCl)cc2)c1`, the growth inhibition in assay [1] is -1%; in assay [2], -24.4%; in assay [3], 8.9%; in assay [4] it was -44.2%; in assay [5] it was -10.8%; in assay [6], -24.9%.

Consider `C=C1CC/C=C(/C)C(=O)C(OC(C)=O)C2C1CC2(C)C` (centres undefined), for which the growth inhibition was 78% (active) in assay [1]; 83.6% (active) in assay [2]; 81.2% (active) in assay [3]; 70.7% (active) in assay [4]; 86.2% (active) in assay [5]; 81.4% (active) in assay [6].

For the compound `CN1CN(c2ccccc2)C2(CCN(CCc3csc4ccccc34)CC2)C1=O`, the growth inhibition in assay [1] is 29.9%; in assay [2], 12.2%; in assay [3] it was 17.8%; in assay [4], 16.9%; in assay [5], 3.5%; in assay [6], 19.4%.

As to `COc1ccc([N+](=O)[O-])cc1CNCCCl`, the growth inhibition is -2.75% in assay [1]; 24.6% in assay [2]; 36.5% in assay [3]; -14.8% in assay [4]; 20.1% in assay [5]; 19.4% in assay [6].

Consider `COc1cc(C(=O)O)cc(OC)c1OC`, for which the growth inhibition in assay [1] was -19.9%; in assay [2], -19.6%; in assay [3], -23.1%; in assay [4], -26.8%; in assay [5], 2.05%; in assay [6], -9.95%.

Turning to `CSCCC(N)C(=O)O` (centres undefined), the growth inhibition in assay [1] is -50.4% and -3.35%; in assay [2], 9.55% and -25.1%; in assay [3] it was -6% and -7.65%; in assay [4], -27.8% and -1%; in assay [5], 32.4% and -11.6%; in assay [6], -103% and -2.65%.

Turning to `O=C(O)CCC(=O)O`, the growth inhibition was -8.1% and 5.7% in assay [1]; -16.6% and -2.05% in assay [2]; -22.3% and -6.35% in assay [3]; -41.9% and 13.8% in assay [4]; -28% and -2.05% in assay [5]; -13.1% and 11.2% in assay [6].

Turning to `CC[As](CC)SC(CC[C@@H](C)C1CC[C@@]2(C)C3=C(CC[C@]12C)[C@@]1(C)CC[C@H](O)C(C)(C)[C@@H]1CC3)C(C)C` (some centres undefined), the growth inhibition in assay [1] was 3.95%; in assay [2], 17.6%; in assay [3], -8.15%; in assay [4] it was -21.1%; in assay [5] it was -1.55%; in assay [6], -25.6%.

For the compound `Cc1c2n(c3ccccc13)CC1CON(C)C21` (centres undefined), the growth inhibition in assay [1] was -14.4%; in assay [2], -11.5%; in assay [3], -8.95%; in assay [4] it was -1.3%; in assay [5], -31.4%; in assay [6] it was -19.9%.

For `O=C1C[C@@H]2OCC=C3C[N+]4([O-])CC[C@]56c7ccccc7N1[C@H]5[C@H]2[C@H]3C[C@@H]64` (some centres undefined), the growth inhibition in assay [1] was -4.85% and -6.5%; in assay [2], -7.75% and -6.3%; in assay [3] it was 2.05%; in assay [4], 0.9%; in assay [5], 25.4%; in assay [6], -3.15% and -3.7%.

Take `CCN(CC)C(=S)SCc1ccccc1OC(=O)NC`: the growth inhibition was -4.35% in assay [1]; -8.6% in assay [2]; 7.2% in assay [3]; -43.5% in assay [4]; 33.1% in assay [5]; -5.95% in assay [6].

On to `O=C(O)C(O)C(O)C(O)C(O)C(O)C(O)CO` (centres undefined), for which the growth inhibition was -18.1% in assay [1]; -6.95% in assay [2]; -33.4% in assay [3]; -73.5% in assay [4]; 3% in assay [5]; 2.95% in assay [6].

In the case of `Cc1ccc(CI)cc1`, the growth inhibition is -2.15% in assay [1]; -6.7% in assay [2]; -22.9% in assay [3]; 18.9% in assay [4]; 20.1% in assay [5]; 19.5% in assay [6].

On to `CC(C)(C)NC(=O)C(Cl)Cl`, for which the growth inhibition in assay [1] was -0.65%; in assay [2], -5.7%; in assay [3], -5.85%; in assay [4], -9.6%; in assay [5] it was 5.15%; in assay [6] it was 3.35%.

Turning to `CC(=O)CC(C)=O.CC(=O)CC(C)=O.CC(=O)CC(C)=O.[Mn]`, the growth inhibition was 11.2% and 10.1% in assay [1]; -1.45% and -5% in assay [2]; 8% and 1.6% in assay [3]; 10.8% and -53% in assay [4]; -3.1% and 3.2% in assay [5]; 8.05% and 18.4% in assay [6].

`CCN(CCCl)c1ccc(NC(=O)c2cc(C(=O)NCCN(C)C)cc(C(=O)Nc3ccc(N(CC)CCCl)cc3)c2)cc1`: the growth inhibition in assay [1] is 35%; in assay [2] it was -23.9%; in assay [3], -15.8%; in assay [4], 2.95%; in assay [5] it was -1.4%; in assay [6], 12.5%.

(Values after PubChem BioAssay (NCI).)
